According to PubChem BioAssay (EPA / NIEHS):
Activity calls are given as the source filed them. How the source made its calls: active means hit-call score of the fitted dose curve at least 0.9, where 1 is the maximum; inactive means score below 0.9.

Test: ATG_SREBP_CIS: Attagene CIS-FACTORIAL HepG2 Assay for human Sterol Regulatory Element Binding (SREBP) (AID 2282962)
Settings: HepG2 Attagene cis-factorial SREBP reporter, mRNA; actives raise or lower the signal
Protocol: ATG_CIS is a cell-based, multiplexed-readout assay that uses HepG2, a human liver cell line, with measurements taken at 24 hours after chemical dosing in a 24-well plate.ATG_SREBP_CIS is one of 52 assay component(s) measured or calculated from the ATG_CIS assay. It is designed to make measurements of mRNA induction, a form of inducible reporter, as detected with fluorescence intensity signals by Reverse transcription polymerase chain reaction (RT-PCR) and Capillary electrophoresis technology.Data from the assay component ATG_SREBP_CIS was analyzed into 1 assay endpoint. This assay endpoint, ATG_SREBP_CIS, was analyzed with bidirectional fitting relative to DMSO as the negative control and baseline of activity. Using a type of inducible reporter, measures of mRNA for gain or loss-of-signal activity can be used to understand the reporter gene at the transcription factor-level as they relate to the gene SREBF1. Furthermore, this assay endpoint can be referred to as a primary readout, because this assay has produced multiple assay endpoints where this one serves a reporter gene function. To generalize the intended target to other relatable targets, this assay endpoint is annotated to the dna binding intended target family, where the subfamily is basic helix-loop-helix leucine zipper.
Human liver HepG2 cells are transiently transfected with multiple reporter transcription units (MRTUs) in 6-well plates using FuGene 6 reagent (Roche; 3 ml FuGene/1 mg DNA). The MRTU constructs are regulated by a cis-regulating element (promoter). […] A major difference between the CIS and TRANS system is that in CIS activities of endogenous TFs are measured, whereas the TRANS assay evaluates changes in activities of exogenous, chimeric NR-Gal4 proteins. […] At the end of 24 hour incubation, total RNA was isolated using TriZol reagent (Invitrogen). The isolated RNA is then reverse-transcribed using oligo(dT) primer and Mo-MLV reverse transcriptase (Invitrogen) with DNAse I (Ambion) treatment for 30 min. The one-tenth of the produced cDNA was amplified by PCR using Taq DNA polymerase (Invitrogen) and two reporter sequence-specific primers. The PCR products were fluorescently labeled by primer extension with 6-arboxyfluorescein (6-FAM) 5'-labeled reporter sequence-specific primer (2 min at 95 C, 20 s at 68 C and 10 min at 72 C) and these products were digested with 5U of HpaI (New England Biolabs) for 2h at 37 C. The fragments were purified using Qiaquick PCR columns (Qiagen), analyzed on an ABI 3130xL genetic analyzer (Applied Biosystems) with peak positions identified by using a set of X-rhodamine (ROX)-labeled MapMarker1000 molecular weight standards (BioVentures). The raw capillary electrophoresis data was processed using Attagraph software (Attagene).

| SMILES | outcome | AC50 |
| --- | --- | --- |
| O=C(O)CCC(=O)O | inactive | – |
| Cc1cc(C)c(C=O)c(C)c1 | inactive | – |
| O=C(Cl)c1c(Cl)c(Cl)c(C(=O)Cl)c(Cl)c1Cl | inactive | – |
| CCOC(=O)CC(=O)c1ccccc1 | inactive | – |
| C=C1C[C@H]2[C@@H]3C=C(C)C4=CC(=O)CC[C@]4(C)[C@H]3CC[C@]2(C)[C@@]1(OC(C)=O)C(C)=O | – | 63 µM (active) |
| C=C(C)C(=O)OCC(O)COc1ccc(C(C)(C)c2ccc(OCC(O)COC(=O)C(=C)C)cc2)cc1 (stereo not given) | – | 51 µM (active) |
| Clc1cc(Cl)c(Cl)c(Cl)c1Cl | inactive | – |
| CC1=CC(C)C(C=O)CC1 (stereo not given) | inactive | – |
| CCCCC1C(=O)N(c2ccccc2)N(c2ccccc2)C1=O | inactive | – |
| CCCC(C)C(=O)OCC (stereo not given) | inactive | – |
| CC1(C)CCC[C@]2(C)[C@H]3CC(=O)O[C@]3(C)CC[C@@H]12 | – | 32.3 µM (active) |
| COC(OC)(C(=O)c1ccccc1)c1ccccc1 | inactive | – |
| CC(c1cc(C(C)(C)C)cc(C(C)(C)C)c1O)c1cc(C(C)(C)C)cc(C(C)(C)C)c1O | inactive | – |
| COc1ccc(-c2coc3cc(O)cc(O)c3c2=O)cc1 | inactive | – |
| CCCCC(=O)O | inactive | – |
| CCCCOC(=O)CCC(C)=O | inactive | – |
| CC(=O)OC1CCCCC1 | inactive | – |
| C=CC(=O)OCCCCCCCCCC | inactive | – |
| O=S(=O)(O)c1ccc(Nc2nc(Nc3ccc(C=Cc4ccc(Nc5nc(Nc6ccc(S(=O)(=O)O)cc6)nc(N(CCO)CCO)n5)cc4S(=O)(=O)O)c(S(=O)(=O)O)c3)nc(N(CCO)CCO)n2)cc1 | inactive | – |
| CC(C)(O)Cc1ccccc1 | inactive | – |

| SMILES | outcome | AC50 |
| --- | --- | --- |
| [Cl][Sc]([Cl])[Cl] | inactive | – |
| CCCC1CCCC(=O)O1 (stereo not given) | inactive | – |
| O=C1CCCCCCCCCCCN1 | inactive | – |
| Nc1cccc(N)n1 | inactive | – |
| C=C(C)OC(C)=O | inactive | – |
| O=C(Cl)c1ccc(C(=O)Cl)cc1 | inactive | – |
| O=C(O)CC(C(=O)O)S(=O)(=O)O (stereo not given) | inactive | – |
| CCCCC1CCC(=O)O1 (stereo not given) | inactive | – |
| CCOC(=O)C1=NOC(c2ccccc2)(c2ccccc2)C1 | inactive | – |
| N=C1C=CC(=C(c2ccc(N)cc2)c2ccc(N)cc2)C=C1 | – | 26 µM (active) |
| CCCC/C=C/C=C\C=O | inactive | – |
| NC(=O)Nc1ccccc1 | inactive | – |
| CCOC(=O)[C@H](O)[C@@H](O)C(=O)OCC | inactive | – |
| CC(=O)OCCc1ccccc1 | inactive | – |
| CC(C)(C)NC(=O)[C@H]1CC[C@H]2[C@@H]3CC[C@H]4NC(=O)C=C[C@]4(C)[C@H]3CC[C@]12C | inactive | – |
| C=CC(=O)OCCCCCCCC(C)C | inactive | – |
| CCCCCCCCCCCC(C)=O | – | 141 µM (active) |
| CC(C)[N+](C)(CCOC(=O)C1c2ccccc2Oc2ccccc21)C(C)C | inactive | – |
| CCCCC(CC)COC(=O)/C=C/c1ccc(OC)cc1 (stereo not given) | inactive | – |
| Cc1c(C(=O)c2c[nH]n(C)c2=O)ccc(S(C)(=O)=O)c1C1=NOCC1 | inactive | – |
